Our source for the binding signal values is paper PMC8384837, “Expanding the binding specificity for RNA recognition by a PUF domain”.

Numbering of substitutions follows the chain as printed.

Common to all, as to experiment: yeast three-hybrid, YBZ-1, SC-Leu-His + 0.5 mM 3-AT, 4 days
What all share (conditions): tags: N-Gal4 AD-HA kept; label: inside an RPR1-promoter hybrid RNA with tandem MS2 sites; ssRNA

The target in one assay is PUM1 PUF domain R3-GWG (Homo sapiens, UniProt Q14671 828-1176, C935G;R936W;Q939G). Put shortly:
(§1)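 A centromeric plasmid in strain YBZ-1 co-expressed Pumilio-1 PUF domain libraries, randomized at the three base-contacting residues of each repeat, with matching RNA elements; the strain carries a LexA–MS2 coat fusion and a HIS3 reporter. After four days on SC-Leu (input) or SC-Leu-His + 0.5 mM 3-AT (selection), the repeat regions were PCR-amplified and Illumina-sequenced. The interaction score is the log change in variant frequency from input to selection, using log2 and a pseudocount of 1 where absent.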

The target of the next assay is PUM1 PUF domain R2-IVF (Homo sapiens, UniProt Q14671 828-1176, N899I;Y900V;Q903F). Put shortly: as §1
The target of another assay is PUM1 PUF domain R5-HLY (Homo sapiens, UniProt Q14671 828-1176, C1007H;R1008L;Q1011Y). Put shortly: as §1
Another assay has as its target PUM1 PUF domain R5-RFR (Homo sapiens, UniProt Q14671 828-1176, C1007R;R1008F;Q1011R). The method, boiled down:
as §1

For a further assay, the target named is PUM1 PUF domain R4-AHP (Homo sapiens, UniProt Q14671 828-1176, N971A;Q975P). Put shortly:
as §1

The next assay concerns the target PUM1 PUF domain R7-GGK (Homo sapiens, UniProt Q14671 828-1176, S1079G;N1080G;E1083K). Put shortly:
as §1

For a further assay, the target named is PUM1 PUF domain R1-KIM (Homo sapiens, UniProt Q14671 828-1176, S863K;R864I;Q867M). Put shortly:
as §1

A further assay addresses PUM1 PUF domain R1-NWV (Homo sapiens, UniProt Q14671 828-1176, S863N;R864W;Q867V). Put shortly: as §1
The target of another assay is PUM1 PUF domain R1-YYR (Homo sapiens, UniProt Q14671 828-1176, S863Y;R864Y;Q867R). The method, boiled down:
as §1

The target in another assay is PUM1 PUF domain R3-RAV (Homo sapiens, UniProt Q14671 828-1176, C935R;R936A;Q939V). Put shortly: as §1
The next assay has as its target PUM1 PUF domain R3-RQR (Homo sapiens, UniProt Q14671 828-1176, C935R;R936Q;Q939R). Put shortly:
as §1

The next assay addresses PUM1 PUF domain R3-SRP (Homo sapiens, UniProt Q14671 828-1176, C935S;Q939P). Put shortly:
as §1

The next assay addresses T1, PUM1 PUF domain R6-NRI (Homo sapiens, UniProt Q14671 828-1176, Y1044R;Q1047I).
T1 sequence: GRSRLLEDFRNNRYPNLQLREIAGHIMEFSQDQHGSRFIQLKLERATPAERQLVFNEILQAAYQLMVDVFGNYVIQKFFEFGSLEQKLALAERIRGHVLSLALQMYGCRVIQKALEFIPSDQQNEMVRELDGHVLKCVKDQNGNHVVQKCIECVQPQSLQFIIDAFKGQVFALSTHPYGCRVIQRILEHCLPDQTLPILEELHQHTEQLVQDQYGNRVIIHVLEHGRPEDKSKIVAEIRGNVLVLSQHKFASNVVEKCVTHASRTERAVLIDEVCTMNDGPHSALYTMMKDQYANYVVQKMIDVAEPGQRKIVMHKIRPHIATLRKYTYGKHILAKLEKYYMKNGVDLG
Put shortly:
as §1

For another assay, the target named is PUM1 PUF domain R4-QPS (Homo sapiens, UniProt Q14671 828-1176, N971Q;H972P;Q975S). Put shortly:
as §1

For the next assay, the target named is PUM1 PUF domain R8-LYR (Homo sapiens, UniProt Q14671 828-1176, N1122L;Q1126R). The method, boiled down: as §1
In the next assay the target is T2, PUM1 PUF domain R6-HFS (Homo sapiens, UniProt Q14671 828-1176, N1043H;Y1044F;Q1047S).
T2 sequence: T1 sequence with N216H, R217F, I220S
The method, boiled down:
as §1

The next assay has as its target PUM1 PUF domain R8-RFM (Homo sapiens, UniProt Q14671 828-1176, N1122R;Y1123F;Q1126M). Put shortly: as §1
Another assay concerns the target PUM1 PUF domain R3-GRH (Homo sapiens, UniProt Q14671 828-1176, C935G;Q939H). The method, boiled down:
as §1

A further assay concerns the target PUM1 PUF domain R5-QNR (Homo sapiens, UniProt Q14671 828-1176, C1007Q;R1008N;Q1011R). Put shortly:
as §1

A further assay deals with PUM1 PUF domain R4-EWD (Homo sapiens, UniProt Q14671 828-1176, N971E;H972W;Q975D). Put shortly: as §1

Chain of PUM1 PUF domain R1-YYR (Q14671 828-1176 S863Y/R864Y/Q867R): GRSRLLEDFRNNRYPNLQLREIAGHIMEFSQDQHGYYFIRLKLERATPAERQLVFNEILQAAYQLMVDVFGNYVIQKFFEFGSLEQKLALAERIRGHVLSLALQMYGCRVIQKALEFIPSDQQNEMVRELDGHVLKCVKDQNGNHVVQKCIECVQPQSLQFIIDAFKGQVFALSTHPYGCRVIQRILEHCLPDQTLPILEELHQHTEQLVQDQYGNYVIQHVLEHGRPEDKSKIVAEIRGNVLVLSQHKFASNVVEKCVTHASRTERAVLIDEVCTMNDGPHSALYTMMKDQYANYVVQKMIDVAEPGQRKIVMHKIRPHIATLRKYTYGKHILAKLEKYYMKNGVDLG
Chain of PUM1 PUF domain R3-GWG (Q14671 828-1176 C935G/R936W/Q939G): as the sequence (Q14671 828-1176 S863Y/R864Y/Q867R) above, with Y36S, Y37R, R40Q, C108G, R109W, Q112G counted along it
Chain of PUM1 PUF domain R5-RFR (Q14671 828-1176 C1007R/R1008F/Q1011R): as the sequence (Q14671 828-1176 S863Y/R864Y/Q867R) above, with Y36S, Y37R, R40Q, C180R, R181F, Q184R counted along it

As for “GGCUAGAACUAGUGGAUCCCCCGGCGCCCGGCGGCUCGAGCCCGGGUAAGUGUAAGUAGUCUGCAUGCCGCCGGGCGCCAUGCCUGCAGGUCGACUCUAGAAAACAUG”, the binding signal with PUM1 PUF domain R3-GWG was 3.17 log2 enrichment (interaction score).

For the sequence “GGCUAGAACUAGUGGAUCCCCCGGCGCCCGGCGGCUCGAGCCCGGGUAAGUGUAAAGAGUCUGCAUGCCGCCGGGCGCCAUGCCUGCAGGUCGACUCUAGAAAACAUG”, the binding signal with PUM1 PUF domain R2-IVF is 4.01 log2 enrichment (interaction score).

“GGCUAGAACUAGUGGAUCCCCCGGCGCCCGGCGGCUCGAGCCCGGGUAAGUGUCAAUAGUCUGCAUGCCGCCGGGCGCCAUGCCUGCAGGUCGACUCUAGAAAACAUG”: the binding signal with PUM1 PUF domain R5-HLY is 3.47 log2 enrichment (interaction score); with PUM1 PUF domain R5-RFR it was 5.35 log2 enrichment (interaction score).

In the case of “GGCUAGAACUAGUGGAUCCCCCGGCGCCCGGCGGCUCGAGCCCGGGUAAGUGUACAUAGUCUGCAUGCCGCCGGGCGCCAUGCCUGCAGGUCGACUCUAGAAAACAUG”, the binding signal in the assay with PUM1 PUF domain R4-AHP was 4.93 log2 enrichment (interaction score).

Regarding “GGCUAGAACUAGUGGAUCCCCCGGCGCCCGGCGGCUCGAGCCCGGGUAAGUUUAAAUAGUCUGCAUGCCGCCGGGCGCCAUGCCUGCAGGUCGACUCUAGAAAACAUG”, the binding signal with PUM1 PUF domain R7-GGK was 3.4 log2 enrichment (interaction score).

Take “GGCUAGAACUAGUGGAUCCCCCGGCGCCCGGCGGCUCGAGCCCGGGUAAGUGUAAAUUGUCUGCAUGCCGCCGGGCGCCAUGCCUGCAGGUCGACUCUAGAAAACAUG”: the figures for the binding signal with PUM1 PUF domain R1-KIM, with PUM1 PUF domain R1-NWV and with PUM1 PUF domain R1-YYR were 3.49 log2 enrichment (interaction score), 4.33 log2 enrichment (interaction score) and 7.65 log2 enrichment (interaction score), respectively.

Turning to “GGCUAGAACUAGUGGAUCCCCCGGCGCCCGGCGGCUCGAGCCCGGGUAAGUGUAAAUCGUCUGCAUGCCGCCGGGCGCCAUGCCUGCAGGUCGACUCUAGAAAACAUG”, in the assay with PUM1 PUF domain R1-YYR, the binding signal was 2.79 log2 enrichment (interaction score).

For “GGCUAGAACUAGUGGAUCCCCCGGCGCCCGGCGGCUCGAGCCCGGGUAAGUGUAAUUAGUCUGCAUGCCGCCGGGCGCCAUGCCUGCAGGUCGACUCUAGAAAACAUG”, the binding signal with PUM1 PUF domain R3-RAV is 3.5 log2 enrichment (interaction score); with PUM1 PUF domain R3-GWG, 1.55 log2 enrichment (interaction score); with PUM1 PUF domain R3-RQR, 3.88 log2 enrichment (interaction score); with PUM1 PUF domain R3-SRP, 1.56 log2 enrichment (interaction score).

Take “GGCUAGAACUAGUGGAUCCCCCGGCGCCCGGCGGCUCGAGCCCGGGUAAGUGAAAAUAGUCUGCAUGCCGCCGGGCGCCAUGCCUGCAGGUCGACUCUAGAAAACAUG”: the binding signal with PUM1 PUF domain R6-NRI is 2.1 log2 enrichment (interaction score).

Consider “GGCUAGAACUAGUGGAUCCCCCGGCGCCCGGCGGCUCGAGCCCGGGUAAGUGUAUAUAGUCUGCAUGCCGCCGGGCGCCAUGCCUGCAGGUCGACUCUAGAAAACAUG”, for which the binding signal with PUM1 PUF domain R4-QPS is 3.86 log2 enrichment (interaction score).

Regarding “GGCUAGAACUAGUGGAUCCCCCGGCGCCCGGCGGCUCGAGCCCGGGUAAGCGUAAAUAGUCUGCAUGCCGCCGGGCGCCAUGCCUGCAGGUCGACUCUAGAAAACAUG”, the binding signal with PUM1 PUF domain R8-LYR is 5.06 log2 enrichment (interaction score).

In the case of “GGCUAGAACUAGUGGAUCCCCCGGCGCCCGGCGGCUCGAGCCCGGGUAAGUGUAAAUAGUCUGCAUGCCGCCGGGCGCCAUGCCUGCAGGUCGACUCUAGAAAACAUG”, the binding signal in the assay with PUM1 PUF domain R4-QPS was 1.44 log2 enrichment (interaction score); in the assay with PUM1 PUF domain R3-GWG, 4.07 log2 enrichment (interaction score); with PUM1 PUF domain R6-NRI it was 4.34 log2 enrichment (interaction score); in the assay with PUM1 PUF domain R3-SRP, 5.42 log2 enrichment (interaction score); in the assay with PUM1 PUF domain R5-RFR, 2.72 log2 enrichment (interaction score); with PUM1 PUF domain R1-YYR, 3.43 log2 enrichment (interaction score). The binding signal with PUM1 PUF domain R6-HFS was 4.79 log2 enrichment (interaction score); with PUM1 PUF domain R8-RFM, 4.37 log2 enrichment (interaction score); with PUM1 PUF domain R8-LYR it was 4.3 log2 enrichment (interaction score); with PUM1 PUF domain R3-GRH, 4.23 log2 enrichment (interaction score).

For “GGCUAGAACUAGUGGAUCCCCCGGCGCCCGGCGGCUCGAGCCCGGGUAAGUGUUAAUAGUCUGCAUGCCGCCGGGCGCCAUGCCUGCAGGUCGACUCUAGAAAACAUG”, the binding signal with PUM1 PUF domain R5-RFR was 3.92 log2 enrichment (interaction score); with PUM1 PUF domain R5-QNR, 2.93 log2 enrichment (interaction score).

For “GGCUAGAACUAGUGGAUCCCCCGGCGCCCGGCGGCUCGAGCCCGGGUAAGUGUAGAUAGUCUGCAUGCCGCCGGGCGCCAUGCCUGCAGGUCGACUCUAGAAAACAUG”, the binding signal with PUM1 PUF domain R4-EWD was 4.33 log2 enrichment (interaction score).

Take “GGCUAGAACUAGUGGAUCCCCCGGCGCCCGGCGGCUCGAGCCCGGGUAAGUGUGAAUAGUCUGCAUGCCGCCGGGCGCCAUGCCUGCAGGUCGACUCUAGAAAACAUG”: the binding signal in the assay with PUM1 PUF domain R5-RFR was 2.74 log2 enrichment (interaction score).
